Measured values published in the supplement of paper PMC13380429.

Tested on: Vero E6 infected with SARS-CoV-2
Experiment: inhibition of SARS-CoV-2 cytopathic effect; higher = more antiviral protection, active = above 15
Details: 48 h

Measured: inhibition of SARS-CoV-2 cytopathic effect

O=C(C1CC1)N1CC[C@@H](Cc2n[nH]c(=O)n2-c2ccc(-c3ccc4occc4c3)cc2)C1
inactive: 1 nM -1.12% | 8.33 nM -1.14% | 100 nM -1.43% | 833.33 nM -0.64% | 10000 nM -4.48%

C=CCN1CCCC1CNC(=O)c1cc2nn[nH]c2cc1OC (stereo not given) [alizapride]
inactive: 1 nM 0.31% | 8.33 nM 1.78% | 100 nM -1.64% | 833.33 nM -1.24% | 10000 nM -0.58%

O=S(=O)(/N=C/c1c(O)ccc2ccccc12)c1cccs1
inactive: 1 nM 1.63% | 8.33 nM 2.5% | 100 nM 1.59% | 833.33 nM 1.88% | 10000 nM 0.08%

CN[C@@H](C)C(=O)N[C@H](C(=O)N1CCC[C@H]1C(=O)N[C@H]1c2ccccc2C[C@H]1OCC#CC#CCO[C@@H]1Cc2ccccc2[C@@H]1NC(=O)[C@@H]1CCCN1C(=O)[C@@H](NC(=O)[C@H](C)NC)C1CCCCC1)C1CCCCC1
inactive: 1 nM 0.65% | 8.33 nM 4.06% | 100 nM 1.35% | 833.33 nM -6.56% | 10000 nM -3.86%

Cc1cc(OCCN2CCOCC2)nn1-c1ccc2ccccc2c1
inactive: 1 nM -2.51% | 8.33 nM -1.6% | 100 nM -2.06% | 833.33 nM 0.03% | 10000 nM 1.91%

COc1cc2c(NC3CCN(CC4CCCCC4)CC3)nc(N3CCCN(C(C)C)CC3)nc2cc1OCCCN1CCCCC1
inactive: 1 nM 0.74% | 8.33 nM -1.71% | 100 nM -3.06% | 833.33 nM 0.36% | 10000 nM -20.7%

CCCCCCC[N+](CC)(CC)CCCCc1ccc(Cl)cc1 [clofilium]
inactive: 1 nM 2.85% | 8.33 nM 1.44% | 100 nM 1.58% | 833.33 nM 1.2% | 10000 nM 3.38%

C1CCC2(CC1)CCNCC2 [4,4-pentamethylenepiperidine]
inactive: 1 nM 0.06% | 8.33 nM 0.78% | 100 nM -1% | 833.33 nM 1.32% | 10000 nM 0.37%

Cc1ncc(CO)c(/C=N/NC(=O)c2ccncc2)c1O [pyridoxal-isonicotinoyl-hydrazone]
inactive: 1 nM 3.14% | 8.33 nM -0.89% | 100 nM -0.41% | 833.33 nM 0.28% | 10000 nM -0.54%

CC(O)COC[C@H]1O[C@@H]2O[C@H]3[C@H](O)[C@@H](O)[C@@H](O[C@H]4[C@H](O)[C@@H](O)[C@@H](O[C@H]5[C@H](O)[C@@H](O)[C@@H](O[C@H]6[C@H](O)[C@@H](O)[C@@H](O[C@H]7[C@H](O)[C@@H](O)[C@@H](O[C@H]8[C@H](O)[C@@H](O)[C@@H](O[C@H]1[C@H](O)[C@H]2O)O[C@@H]8COCC(C)O)O[C@@H]7COCC(C)O)O[C@@H]6COCC(C)O)O[C@@H]5COCC(C)O)O[C@@H]4COCC(C)O)O[C@@H]3COCC(C)O (stereo partly drawn) [hydroxypropyl-beta-cyclodextrin]
inactive: 1 nM 1.48% | 8.33 nM -0.26% | 100 nM 1.56% | 833.33 nM 0.29% | 10000 nM 0.7%

COc1ccc(Nc2ccn(-c3ccccc3)n2)cc1
inactive: 1 nM 2.12% | 8.33 nM 1.12% | 100 nM 3.85% | 833.33 nM 3.51% | 10000 nM 4.1%

C=CCc1cccc(/C=N/NC(=O)CN2CCN(Cc3ccccc3)CC2)c1O
inactive: 1 nM 0.07% | 8.33 nM 0.95% | 100 nM 4.72% | 833.33 nM 0.65% | 10000 nM -2.23%

CCCCCCOc1cc2c(cc1N(C)c1ncc(C(=O)O)cn1)C(C)(C)CCC2(C)C
inactive: 1 nM -1.61% | 8.33 nM 3.1% | 100 nM 3.71% | 833.33 nM 4.08% | 10000 nM 5.06%

CC1=CC(=C(c2ccc(N)cc2)c2ccc(N)cc2)C=CC1=N [basic-fuchsin]
inactive: 1 nM 0.76% | 8.33 nM 0.35% | 100 nM 1.45% | 833.33 nM -0.79% | 10000 nM -17.1%

C=CC(=O)Nc1cccc(Oc2nc(Nc3ccc(N4CCN(C)CC4)cc3)nc3ccsc23)c1 [olmutinib]
inactive: 1 nM -1.91% | 8.33 nM 3.26% | 100 nM 11.6% | 833.33 nM -12% | 10000 nM -10.1%

CC(=O)OCC1=C(C(=O)O)N2C(=O)[C@@H](NC(=O)CS/C(=N/C(C)C)NC(C)C)[C@H]2SC1 [cefathiamidine]
inactive: 1 nM -0.52% | 8.33 nM -0.04% | 100 nM 1.14% | 833.33 nM 0.34% | 10000 nM 0.26%

O=C([O-])C(O)[C@H](O)[C@@H](O)[C@H](O)[C@H](O)CO.O=C([O-])C(O)[C@H](O)[C@@H](O)[C@H](O)[C@H](O)CO.[Ca+2] (stereo not given in full) [calcium-gluceptate]
inactive: 1 nM -7.86% | 8.33 nM -1.7% | 100 nM -4.55% | 833.33 nM -3.31% | 10000 nM -3.66%

COC(=O)[C@]12CCC(C)(C)C[C@H]1[C@H]1C(=O)C=C3[C@@]4(C)C=C(C#N)C(=O)C(C)(C)[C@@H]4CC[C@@]3(C)[C@]1(C)CC2 [Bardoxolone Methyl]
inactive: 1 nM 2.85% | 8.33 nM 3.94% | 100 nM -1.03% | 10000 nM -23.4%
active: 833.33 nM 33.7%

COc1cc(N2CCN(C)CC2)ccc1Nc1nccc(-c2cn(C)c3cnccc23)n1
inactive: 1 nM 0.14% | 8.33 nM -0.24% | 100 nM 2.63% | 833.33 nM -0.7%
active: 10000 nM 40.7%
